Measurements: PubChem BioAssay AID1020 (Sanford-Burnham Center for Chemical Genomics, 2008)
The campaign covered roughly 200,000 compounds. About 240 (0.12%) were called active. Cut-off read from the data, not from the text of the source: active = inhibition above about 50%; inactive = the rest. The sample as a whole holds a higher share of actives than the screen did.

The compounds below were run on glucose-6-phosphate dehydrogenase [Leuconostoc mesenteroides] (assay: bacterial G6PDH enzyme inhibition, coupled readout – biochemical, Leuconostoc mesenteroides enzyme, counter-screen for G6PDH-coupled screening assays (AID 1020)). Details: Purified L. mesenteroides G6PDH, diaphorase/resazurin coupled fluorescence, 45 min; at 5 µM; hits give high values.
With Cn1c(N)c(C(=O)COC(=O)c2ccccc2NCc2ccco2)c(=O)n(C)c1=O the inhibition was 0.8% (inactive).
COc1ccccc1N=Cc1c(O)c2ccccc2oc1=O was tested, and the inhibition was 2.9% (inactive).
With CCOc1ccc(C(c2c(C)[nH][nH]c2=O)c2c(C)[nH][nH]c2=O)cc1OCC the inhibition was 12.1% (inactive).
CN(C(=O)CSc1nncc2ccccc12)C1CCCCC1 was tested, and the inhibition was -2.2% (inactive).
With CC(C)(C)N(CC#CCC(O)(c1ccccc1)C1CCCC1)CCO (stereo unspecified) the inhibition was 13.4% (inactive).
With O=c1c2c(ncn1Cc1ccccc1)nc1n2CCC1 the inhibition was 10.7% (inactive).
COc1cc(NC(=S)NNC(=O)CC(C)C)c(OC)cc1Cl was tested, and the inhibition was -0.9% (inactive).
For Cc1ccc(C2=NN(C(=O)CSc3nc(N)cc(N)n3)C(c3ccco3)C2)cc1 (stereo unspecified), the inhibition was -0.7% (inactive).
In the case of O=C(COC(=O)CSc1nnc(-c2ccc(Cl)cc2)o1)Nc1cc(Cl)cc(Cl)c1, the inhibition is reported as -35.2% (inactive).
With O=C1c2cccc3c([N+](=O)[O-])ccc(c23)C(=O)N1CC1CCCO1 (stereo unspecified) the inhibition was 0.7% (inactive).
O=C(O)/C=C/c1cn(Cc2ccccc2)nc1-c1cccs1 was tested, and the inhibition was 2% (inactive).
COc1cccc(NC(=O)c2ccc3c(SCC(=O)O)c4c(nc3c2)CCCC4)c1 was tested, and the inhibition was 6% (inactive).
For CCN(CCCNC(=O)CSc1cc(=O)n(C)c2cc(Cl)ccc12)Cc1ccccc1, the inhibition was -6.2% (inactive).
In the case of COC1=CCC2([N+](=O)[O-])CN(CC(=O)O)CC1([N+](=O)[O-])C2 (stereo unspecified), the inhibition is reported as -3.5% (inactive).
CCC1CCCCN1C(=S)Nc1ccc(SC(F)F)cc1 (stereo unspecified) was tested, and the inhibition was -14.7% (inactive).
For O=[N+]([O-])c1cc(S(=O)(=O)CCCN2CCOCC2)ccc1F, the inhibition was 10.3% (inactive).
For COC(=O)c1ccc(NC(=O)c2cc(Cl)ccc2OC)cc1, the inhibition was 0.4% (inactive).
In the case of CCc1n[nH]c(=S)n1/N=C/c1c[nH]c2ccc(Br)cc12, the inhibition is reported as -2.8% (inactive).
O=C(COc1ccc(S(=O)(=O)NCc2ccccc2)cc1)N1CCOCC1 was tested, and the inhibition was 4.2% (inactive).
In the case of O=C(NC1CCCC1)C(c1ccc(N2CCOCC2)cc1)N(C(=O)c1ccco1)c1ccccc1F (stereo unspecified), the inhibition is reported as 14.1% (inactive).
For Cc1cccc(-n2c(SCC(N)=O)nc3c(c2=O)C2(CCCCC2)Cc2ccccc2-3)c1, the inhibition was 7.9% (inactive).
For O=C(COc1cc(Cl)c(Cl)cc1Cl)NCCc1ccccn1, the inhibition was 12.4% (inactive).
For CCC(C)NCCOCCOc1ccc(Br)cc1C (stereo unspecified), the inhibition was 6.6% (inactive).
In the case of CCOC(=O)N1CCN(C(c2cccnc2)c2ccc3cccnc3c2O)CC1 (stereo unspecified), the inhibition is reported as 23.8% (inactive).
With Cc1ccc(O)c(-c2cc(C(=O)Nc3c(C)n(C)n(-c4ccccc4)c3=O)[nH]n2)c1 the inhibition was 4% (inactive).
With OC(c1nnc(-c2ccccc2)o1)c1cccs1 (stereo unspecified) the inhibition was 10.6% (inactive).
In the case of O=C(CSc1ccc(-c2ccco2)nn1)NCc1ccc2c(c1)OCO2, the inhibition is reported as 6.1% (inactive).
COc1cc(NC(=O)c2cccnc2SC)cc(OC)c1 was tested, and the inhibition was 5.3% (inactive).
For Cc1ccccc1NC(=S)NNC(=O)c1cccc(Br)c1, the inhibition was 1.2% (inactive).
With O=C(Nc1ccc(Cl)cc1)C1c2cccc[n+]2CC(=O)N1Cc1ccc2c(c1)OCO2 (stereo unspecified) the inhibition was 10.2% (inactive).
CC(Cc1cccs1)NC(=O)c1cccc(Cl)c1 (stereo unspecified) was tested, and the inhibition was 7% (inactive).
OC(COCc1ccco1)CN1CCN(c2ccccc2)CC1 (stereo unspecified) was tested, and the inhibition was 12.4% (inactive).
With CCOC(=O)c1cnc2[nH]c3ccccc3n2c1=O the inhibition was 5% (inactive).
For C/C(Cc1ccccc1)=N\NC(=O)CNC(=O)c1cccc(Br)c1, the inhibition was 8.4% (inactive).
For CCOC(=O)c1c(NC(=O)CNC2CCCc3ccccc32)sc(C(N)=O)c1C (stereo unspecified), the inhibition was 2.5% (inactive).
In the case of CCOC(=O)Cc1cc(=O)[nH]c(=O)[nH]1, the inhibition is reported as 4.9% (inactive).
With O=C(c1cn2ccccc2n1)N1CCc2c([nH]c3ccccc23)C1c1ccccn1 (stereo unspecified) the inhibition was 16.7% (inactive).
CCC(C)(C)c1ccc(OCC(=O)N(C)C)c(C(C)(C)CC)c1 was tested, and the inhibition was -0.6% (inactive).
O=C1NC(c2ccccc2)CCC1(Cl)Cl (stereo unspecified) was tested, and the inhibition was -1% (inactive).
For C/C(=N\OC(=O)c1ccccc1)c1c(C)nc2cc(C)ccn12, the inhibition was 1.1% (inactive).
With Cc1ccccc1C(=O)OC1OC(=O)C(Cl)=C1Nc1ccccc1 (stereo unspecified) the inhibition was 2.3% (inactive).
For Cc1cc(C)c(NC(=O)C[N+](C)(C)CC(O)COc2cccc3ccccc23)c(C)c1 (stereo unspecified), the inhibition was -0.6% (inactive).
In the case of COCCCNC(=O)Cn1c(=O)n(Cc2ccccc2Cl)c(=O)c2cc(OC)c(OC)cc21, the inhibition is reported as 4.4% (inactive).
COc1ccc(Cn2c(-c3ccc(Cl)cc3)c[n+]3ccccc23)cc1 was tested, and the inhibition was -9.3% (inactive).
With CCN(CC)C(=O)Cn1cc(S(=O)(=O)CC(=O)NCc2ccc3c(c2)OCO3)c2ccccc21 the inhibition was 2.6% (inactive).
With COc1ccc(/C=N/S(=O)(=O)c2ccccc2)cc1OC the inhibition was 8.4% (inactive).
In the case of CCCc1cc(=O)[nH]c(SCC(=O)N2CCN(S(=O)(=O)c3ccc(C)cc3C)CC2)n1, the inhibition is reported as 2.8% (inactive).
For CC1=C/C(=N\S(=O)(=O)c2ccccc2)C(C(C)C)=CC1=O, the inhibition was 1.5% (inactive).
In the case of O=C(Nn1cnnc1)c1ccc([N+](=O)[O-])cc1, the inhibition is reported as 6% (inactive).
For O=C(CSc1nnc(SCc2ccc(Cl)cc2)s1)N/N=C/c1ccccc1Cl, the inhibition was -21.5% (inactive).
Cc1nc2scc(-c3cccs3)c2c(=O)n1N was tested, and the inhibition was 0% (inactive).
In the case of O=C(CN1C(=O)c2cccc3cccc(c23)C1=O)N1CCCCC1, the inhibition is reported as -0.3% (inactive).
For COc1ccc(Cl)cc1NC(=O)CNc1ccccc1F, the inhibition was -1.9% (inactive).
With N#Cc1ncc(C(F)(F)F)cc1Oc1cccnc1 the inhibition was 1.5% (inactive).
For CSc1ncccc1C(=O)N1CCCC(CCC(=O)NCc2ccccc2F)C1 (stereo unspecified), the inhibition was 8.1% (inactive).
With OCCNCCOc1ccc(Cl)c(Cl)c1 the inhibition was 3.7% (inactive).
Cc1ccc(N2C(=O)SC(N(CC(=O)O)c3ccc(C)cc3)C2=O)cc1 (stereo unspecified) was tested, and the inhibition was 21.1% (inactive).
In the case of COc1ccc(/C=C2/C(=O)OCc3cc(OC)c(OC)cc32)c(OC)c1, the inhibition is reported as -2.8% (inactive).
For COc1ccc(N2CCN(C(=O)c3ccc4c(Cl)c5c(nc4c3)CCCC5)CC2)cc1, the inhibition was 17.9% (inactive).
For O=C(NCCN1CCOCC1)c1cc(Sc2cccc(Cl)c2)nc2ccccc12, the inhibition was -13.7% (inactive).
For CCn1c(=S)[nH]c2sc3c(c2c1=O)CCCCC3, the inhibition was -4.4% (inactive).
In the case of O=C(N/N=C/c1sc(N2CCCCC2)nc1-c1cccs1)c1cccnc1, the inhibition is reported as 0.4% (inactive).
With COC(=O)c1c(NC(=O)COC(=O)[C@@H](NS(=O)(=O)c2ccccc2)C(C)C)sc2c1CCC2 the inhibition was -20.8% (inactive).
For O=C(/C=C/c1ccc(Cl)c([N+](=O)[O-])c1)c1cccnc1, the inhibition was 0.4% (inactive).
With S=c1[nH]ccn1-c1ccc(Cl)cc1 the inhibition was 1.9% (inactive).
CC(C)CC[n+]1ccn(C2=C([O-])c3ccccc3C(=O)/C2=N\S(=O)(=O)c2ccccc2)c1 was tested, and the inhibition was 52.9% (active).
Cc1ccc(COc2ccc(C(=O)NN)cc2)cc1 was tested, and the inhibition was 10.9% (inactive).
With C=CCN(CC=C)S(=O)(=O)c1ccc(C(=O)Nc2nc3c(s2)CCc2ccccc2-3)cc1 the inhibition was 8.4% (inactive).
COc1ccc(C(C(=O)NC2CCCCC2)N(C(=O)Cc2c[nH]c3ccccc23)c2ccccc2)cc1OC (stereo unspecified) was tested, and the inhibition was 14.4% (inactive).
In the case of O=C(c1snnc1-c1ccccc1)N1CCOCC1, the inhibition is reported as -2.4% (inactive).
With CCOC(=O)c1oc2c(CN3CCN(C)CC3)c(O)ccc2c(=O)c1-c1ccc(Br)cc1 the inhibition was -12.6% (inactive).
In the case of Cc1ccc(C)c(-n2ccnc2SCC(N)=O)c1, the inhibition is reported as 13.8% (inactive).
In the case of Cc1ccc(SCCC(=O)Nc2cc(C)on2)cc1, the inhibition is reported as 6.5% (inactive).
With C/C(=N\NC(=O)CNC(=O)C(c1ccccc1)c1ccccc1)c1ccc(C)cc1 the inhibition was 11.2% (inactive).
O=C(/C=C/c1ccccc1[N+](=O)[O-])OC1CCCCC1=O (stereo unspecified) was tested, and the inhibition was 3% (inactive).
For COc1ccc(-n2cc(CN(C)Cc3n[nH]c(=O)[nH]3)c(-c3cccc(F)c3)n2)cc1, the inhibition was 19.5% (inactive).
With O=c1c([N+](=O)[O-])cccn1Cc1ccc(F)cc1Cl the inhibition was 8% (inactive).
CC(C)(C)CC(=O)Nc1nnc(SCC(=O)NCc2cccs2)s1 was tested, and the inhibition was 10.3% (inactive).
For CCOC(=O)c1c(C)[nH]c(=S)c(C#N)c1-c1ccccc1, the inhibition was -20.7% (inactive).
With Cc1c(Br)c([N+](=O)[O-])nn1CC(=O)Nc1sc2c(c1C(=O)OC(C)C)CCC(C)C2 (stereo unspecified) the inhibition was -7.9% (inactive).
For O=C(COc1ccc(NC(=O)c2ccccc2[N+](=O)[O-])cc1)c1ccc(F)cc1, the inhibition was 8.6% (inactive).
COc1cc(C=O)c(Br)cc1OCC(=O)NCc1ccccc1 was tested, and the inhibition was 6.7% (inactive).
CCOC(=O)/C=C/C(=O)OCC(=O)NC(c1ccccc1)c1ccccc1 was tested, and the inhibition was 9.9% (inactive).
In the case of CCCCS(=O)c1snnc1C (stereo unspecified), the inhibition is reported as 7.1% (inactive).
With COc1ccc(-c2cc(C(=O)NC(Cc3c[nH]c4ccccc34)C(=O)O)c(C)o2)cc1OC (stereo unspecified) the inhibition was 6.7% (inactive).
For CCC(C)(C)NC(=O)C1c2ccccc2Oc2ccccc21, the inhibition was 3.6% (inactive).
CCOc1cc(NS(=O)(=O)c2ccc(OC)cc2)c(OCC)cc1NC(C)=O was tested, and the inhibition was 6.7% (inactive).
CCO[C@H]1OC(C(=O)Nc2ccccc2)=C[C@@H](C2CC2)[C@@H]1CCCO was tested, and the inhibition was 10.9% (inactive).
In the case of O=C(NCc1ccccc1Cl)C1CCN(S(=O)(=O)N2CCOCC2)CC1, the inhibition is reported as 4.2% (inactive).
In the case of Cc1nn2cc(-c3ccc(Cl)cc3)cnc2c1Br, the inhibition is reported as -0.7% (inactive).
CC(C)N(Cc1ccccc1)C(=S)Nc1ccc(OC(F)F)cc1 was tested, and the inhibition was 0.3% (inactive).
With O=C(N/N=C/c1ccccn1)C12CC3CC(CC(C3)C1)C2 the inhibition was 1.5% (inactive).
COc1ccc(CC2(CO)CCN(Cc3cnn(C)c3)CC2)cc1 was tested, and the inhibition was 0.2% (inactive).
In the case of Oc1c(C(c2ccccn2)N2CCOCC2)ccc2cccnc12 (stereo unspecified), the inhibition is reported as 50.6% (active).
In the case of Cc1cccc(NC(=S)NCCN(C2CCCCC2)C2CCCC2)c1, the inhibition is reported as 3.8% (inactive).
For Cc1ccc(Nc2nnc(SCC(=O)c3cc4ccccc4o3)s2)cc1C, the inhibition was -1.5% (inactive).
CCOC(=O)C1=C(c2ccc(OC)cc2)C(=O)c2ccccc2C1=O was tested, and the inhibition was 31.9% (inactive).
With CN(CC(=O)Nc1ccccc1[N+](=O)[O-])Cc1ccc(Br)cc1 the inhibition was -0.3% (inactive).
In the case of CC(C(=O)N=Nc1c(O)n(C)c2ccc(Br)cc12)n1cnc2ccccc2c1=O (stereo unspecified), the inhibition is reported as -0.8% (inactive).
For Cn1c(=O)c2c(ncn2CC(=O)N/N=C/c2cn[nH]c2-c2ccc(F)cc2)n(C)c1=O, the inhibition was -4.7% (inactive).
For Cc1oc2c(c1C(=O)N1CCOCC1)C(=O)c1ccccc1C2=O, the inhibition was 57.7% (active).
COc1ccc([C@H]2[C@H](C(C)=O)N3N=Cc4ccccc4C3C23C(=O)OC(C)(C)OC3=O)cc1 (stereo partly specified) was tested, and the inhibition was 4% (inactive).
CS(=O)(=O)c1ccc2nc(NC(=O)c3ccc(Cl)nc3)sc2c1 was tested, and the inhibition was -4.6% (inactive).
With CCc1nc(C)cn1S(=O)(=O)c1cc([N+](=O)[O-])ccc1Cl the inhibition was 6.7% (inactive).
With COc1cccc(CC(=O)N2CCCC(CCC(=O)N3CCN(c4ccccn4)CC3)C2)c1 (stereo unspecified) the inhibition was 2.5% (inactive).
With Cc1nc2ccccc2nc(C)c1=NOCc1ccc(Cl)cc1Cl the inhibition was -13.7% (inactive).
With CCOC(=O)C1=C(C)OC(N)=C(C#N)C1c1cncc(-c2ccc(F)cc2)c1 (stereo unspecified) the inhibition was 14.8% (inactive).
In the case of O=C(/C=C/c1ccc(Cl)cc1)Nc1ccc(Br)cn1, the inhibition is reported as 7.2% (inactive).
O=C(NC(=S)NC1CCSC1=O)c1ccccc1F (stereo unspecified) was tested, and the inhibition was 13.8% (inactive).
For CC(=O)n1cc([C@H]2C=C(C(=O)N3CCOCC3)O[C@@H](OCc3ccc(CO)cc3)C2)c2ccccc21, the inhibition was 13.3% (inactive).
In the case of Cc1ccc(C(=O)c2ccc(N3CCN(C)CC3)c([N+](=O)[O-])c2)cc1, the inhibition is reported as 9.1% (inactive).
